Measured values published in PubChem BioAssay (NCI).
About 83,000 compounds went through this panel and 20% of them were active in at least one assay; those are over-represented in the sample as a whole.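 Each cell line was grown in a 96-well plate and treated with one concentration of compound for 48 hours. Values below 10 were considered active.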 A number with no mark means an inactive call. The source made the active and inactive calls.

Experiments:
Test in all cases: NCI-60 one-dose screen, 48 h (100 = growth as untreated, 0 = no growth, -100 = all killed)
Details in all cases: 10 µM unless noted
[1] = test system: DU-145 prostate
[2] = test system: K-562 leukemia
[3] = test system: MALME-3M melanoma
[4] = test system: MDA-MB-231 breast
[5] = test system: RXF 393 renal
[6] = test system: SF-268 CNS
[7] = test system: SF-295 CNS
[8] = test system: SF-539 CNS
[9] = test system: UACC-257 melanoma
[10] = test system: M14 melanoma
[11] = test system: HCT-15 colon
[12] = test system: HT29 colon
[13] = test system: SNB-75 CNS
[14] = test system: SNB-19 CNS
[15] = test system: U251 CNS
[16] = test system: PC-3 prostate
[17] = test system: SK-MEL-5 melanoma
[18] = test system: UACC-62 melanoma
[19] = test system: LOX IMVI melanoma
[20] = test system: SK-MEL-28 melanoma

C#CCOc1ccc2ncnc(Nc3cccc(NC(=O)CCl)c3)c2c1
growth [1]: 74% | growth [2]: 55.2% | growth [3]: 71.9% | growth [4]: 73.7% | growth [5]: 79.6% | growth [6]: 60.6% | growth [7]: 106% | growth [8]: 84.4% | growth [9]: 80.3% | growth [10]: 77.1% | growth [11]: 50.6% | growth [12]: 33.5% | growth [13]: 68.9% | growth [14]: 71.8% | growth [15]: 62.2% | growth [16]: 70% | growth [17]: 68.3% | growth [18]: 60.6% | growth [19]: -68.1% (active) | growth [20]: 90.6%

CCCCn1sc(=O)n(Cc2ccc(CNC(=O)OCc3ccc4c(Br)cc(Br)c(O)c4n3)cc2)c1=O
growth [1]: 6.37% (active) | growth [2]: 12.8% | growth [3]: 61.1% | growth [4]: 38.6% | growth [5]: 15.9% | growth [6]: 33.9% | growth [7]: 13.7% | growth [8]: -14% (active) | growth [9]: 48.4% | growth [10]: 10.4% | growth [11]: 9.07% (active) | growth [12]: 96.4% | growth [13]: 14.4% | growth [14]: 37.4% | growth [15]: 11.2% | growth [16]: 18.9% | growth [17]: -35.2% (active) | growth [18]: 37.6% | growth [19]: 22.9% | growth [20]: 67.4%

N#Cc1c(Nc2ccc(F)cc2)n[nH]c1-c1cccs1
growth [1]: 113% | growth [2]: 99.2% | growth [3]: 108% | growth [4]: 89.5% | growth [5]: 112% | growth [6]: 98% | growth [7]: 97.7% | growth [8]: 98.8% | growth [9]: 120% | growth [10]: 104% | growth [11]: 97.7% | growth [12]: 114% | growth [13]: 85.6% | growth [14]: 85.6% | growth [15]: 102% | growth [16]: 95.7% | growth [17]: 97.1% | growth [18]: 76.9% | growth [19]: 95.1% | growth [20]: 105%

CCCCCCC(CCCC)COC(=O)c1ccc(Cl)cc1 (stereo not given)
growth [1]: 105% | growth [2]: 104% | growth [3]: 111% | growth [4]: 106% | growth [5]: 105% | growth [6]: 102% | growth [7]: 102% | growth [8]: 106% | growth [9]: 112% | growth [10]: 104% | growth [11]: 107% | growth [12]: 121% | growth [13]: 95% | growth [14]: 109% | growth [15]: 113% | growth [16]: 96.5% | growth [17]: 96.5% | growth [18]: 98.7% | growth [19]: 103% | growth [20]: 112%

COC(=O)c1ccc2c(c1)c1c(C)c3ccncc3c(C)c1n2C
growth [1]: 22.7% | growth [2]: 8.47% (active) | growth [3]: 5.36% (active) | growth [4]: 25.1% | growth [5]: 17.5% | growth [6]: 26.3% | growth [7]: 24.1% | growth [8]: 31.9% | growth [9]: 1.45% (active) | growth [10]: 30.8% | growth [11]: 18.6% | growth [12]: 12.4% | growth [13]: 22% | growth [14]: 29% | growth [15]: 20.9% | growth [16]: 31.8% | growth [17]: 14.5% | growth [18]: 3.04% (active) | growth [19]: 4.81% (active) | growth [20]: 35.4%

CCOC(=O)c1c(-c2ccccc2)n2c(=O)cc(C)c3c(O)c(O)cc1c32
growth [1]: 76.9% | growth [2]: 53.4% | growth [3]: 64.7% | growth [4]: 76.3% | growth [5]: 76.3% | growth [6]: 52.2% | growth [7]: 59.9% | growth [8]: 75.7% | growth [9]: 69.7% | growth [10]: 66.2% | growth [11]: 28.8% | growth [12]: 70.9% | growth [13]: 63.6% | growth [14]: 65.6% | growth [15]: 48.8% | growth [16]: 41.7% | growth [17]: 41.9% | growth [18]: 69.4% | growth [19]: 43% | growth [20]: 76%

O=C(NCc1ccccc1O)c1cccc2ccccc12
growth [1]: 95.6% | growth [2]: 55.1% | growth [3]: 48.7% | growth [4]: 68.9% | growth [5]: 95.2% | growth [6]: 87.9% | growth [7]: 87.3% | growth [8]: 63.5% | growth [9]: 75.5% | growth [10]: 75.8% | growth [11]: 68.9% | growth [12]: 107% | growth [13]: 66.5% | growth [14]: 69.3% | growth [15]: 81.6% | growth [16]: 52.5% | growth [17]: 60.1% | growth [18]: 37.9% | growth [19]: 79.6% | growth [20]: 71.5%

S=c1[nH]c2cc(Cl)ccc2o1
growth [1]: 102% | growth [2]: 90.7% | growth [3]: 102% | growth [4]: 89% | growth [5]: 104% | growth [6]: 105% | growth [7]: 99.2% | growth [8]: 106% | growth [9]: 113% | growth [10]: 94.3% | growth [11]: 98.6% | growth [12]: 105% | growth [13]: 111% | growth [14]: 102% | growth [15]: 104% | growth [16]: 88% | growth [17]: 99% | growth [18]: 96.6% | growth [19]: 103% | growth [20]: 114%

COc1ccc2nc(SCC(=O)Nc3ccccc3C)[nH]c2c1
growth [1]: 105% | growth [2]: 97.5% | growth [3]: 96.9% | growth [4]: 98.6% | growth [5]: 105% | growth [6]: 102% | growth [7]: 93% | growth [8]: 101% | growth [9]: 90% | growth [10]: 101% | growth [11]: 99.8% | growth [12]: 109% | growth [13]: 82.5% | growth [14]: 95% | growth [15]: 93.5% | growth [16]: 84.5% | growth [17]: 95.7% | growth [18]: 84.5% | growth [19]: 95.6% | growth [20]: 95.8%

COc1ccc2c(c1)c(-c1nonc1-c1cn(C)c3ccc(OC)cc13)cn2C
growth [1]: 70.9% | growth [2]: 13% | growth [3]: 41.7% | growth [4]: 49.5% | growth [5]: 70.9% | growth [6]: 54.2% | growth [7]: 30.4% | growth [8]: 33.9% | growth [9]: 62.4% | growth [10]: 16.6% | growth [11]: 25.4% | growth [12]: 13.1% | growth [13]: 24% | growth [14]: 36.8% | growth [15]: 33.7% | growth [16]: 50.1% | growth [17]: 38% | growth [18]: 26.3% | growth [19]: 39.7% | growth [20]: 60.8%

COC(=O)C1=Nc2ccc(F)cc2/C1=C\c1sc(Nc2ccc(O)cc2)nc1O
growth [1]: 93.9% | growth [2]: 23.2% | growth [3]: 45.9% | growth [4]: 76.7% | growth [5]: 43.6% | growth [6]: 59.8% | growth [7]: 61% | growth [8]: 55.4% | growth [9]: 72.2% | growth [10]: 49% | growth [11]: 74.3% | growth [12]: 106% | growth [13]: 33.8% | growth [14]: 45.7% | growth [15]: 46.4% | growth [16]: 52.1% | growth [17]: 60.3% | growth [18]: 34.3% | growth [19]: 64% | growth [20]: 66.1%

COc1cccc(OC)c1Oc1c(-c2nc3ccccc3s2)c(C)nn1-c1ccccc1
growth [1]: 79.4% | growth [2]: 61% | growth [3]: 81.7% | growth [4]: 76.4% | growth [5]: 67.9% | growth [6]: 77.1% | growth [7]: 69.4% | growth [8]: 92% | growth [9]: 92.4% | growth [10]: 72.3% | growth [11]: 51.7% | growth [12]: 71.2% | growth [13]: 74.8% | growth [14]: 92.7% | growth [15]: 84.8% | growth [16]: 51.1% | growth [17]: 73.7% | growth [18]: 56.2% | growth [19]: 62.9% | growth [20]: 106%

C#Cc1cccc(Nc2nc3ccc([N+](=O)[O-])cc3nc2Nc2cccc(C#C)c2)c1
growth [1]: -52.4% (active) | growth [2]: -57.5% (active) | growth [3]: -29.5% (active) | growth [4]: -57% (active) | growth [5]: -56.4% (active) | growth [6]: -51.4% (active) | growth [7]: -69.4% (active) | growth [8]: -77.4% (active) | growth [9]: -70.1% (active) | growth [10]: -82% (active) | growth [11]: -69.4% (active) | growth [12]: -75.9% (active) | growth [13]: -91.9% (active) | growth [14]: -19.2% (active) | growth [15]: -91.1% (active) | growth [16]: -41.9% (active) | growth [17]: -88.9% (active) | growth [18]: -39.3% (active) | growth [19]: -93.2% (active) | growth [20]: -69.4% (active)

C=C1C(=O)O[C@H]2[C@H]1CC/C(Cn1cc(-c3cc(C(F)(F)F)cc(C(F)(F)F)c3)nn1)=C\CC[C@@]1(C)O[C@@H]21
growth [1]: -90% (active) | growth [2]: -37.6% (active) | growth [3]: -88.5% (active) | growth [4]: -75.7% (active) | growth [5]: -90.9% (active) | growth [6]: -78.7% (active) | growth [7]: -67.4% (active) | growth [8]: -92.2% (active) | growth [9]: -85.3% (active) | growth [10]: -70.3% (active) | growth [11]: -90.6% (active) | growth [12]: -86% (active) | growth [13]: -96.6% (active) | growth [14]: -80.3% (active) | growth [15]: -97.6% (active) | growth [16]: -81% (active) | growth [17]: -99.5% (active) | growth [18]: -76.6% (active) | growth [19]: -87.1% (active) | growth [20]: -82.7% (active)

O=C(c1ccc(F)c(Cl)c1)N1c2ccccc2Sc2ccccc21
growth [1]: 90.3% | growth [2]: 21.5% | growth [3]: 64.1% | growth [4]: 61% | growth [5]: 70.8% | growth [6]: 66.8% | growth [7]: 64.3% | growth [8]: 62.3% | growth [9]: 61% | growth [10]: 53.1% | growth [11]: 27.2% | growth [12]: 36.2% | growth [13]: 68.6% | growth [14]: 77% | growth [15]: 39.4% | growth [16]: 40.3% | growth [17]: 34.4% | growth [18]: 25.7% | growth [19]: 41.2% | growth [20]: 61.7%
